According to PubChem BioAssay:
The source made the active and inactive calls.

What was measured:
Albumin (Bos taurus) = Albumin (Bos taurus) (UniProt P02769); experiment: bovine serum albumin binders on microarray, profiling panel, artefact control for SMM control protein annotation, biochemical, small-molecule microarray, Alexa647 label, 635/667 nm fluorescence (AID 1118); settings: BSA-A647 binding, fluorescence 635 nm, higher = more signal;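 note: score merges 667 nm emission intensity and signal-to-noise per printed compound spot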
Albumin (Bos taurus), sequence (P02769 whole entry, looked up): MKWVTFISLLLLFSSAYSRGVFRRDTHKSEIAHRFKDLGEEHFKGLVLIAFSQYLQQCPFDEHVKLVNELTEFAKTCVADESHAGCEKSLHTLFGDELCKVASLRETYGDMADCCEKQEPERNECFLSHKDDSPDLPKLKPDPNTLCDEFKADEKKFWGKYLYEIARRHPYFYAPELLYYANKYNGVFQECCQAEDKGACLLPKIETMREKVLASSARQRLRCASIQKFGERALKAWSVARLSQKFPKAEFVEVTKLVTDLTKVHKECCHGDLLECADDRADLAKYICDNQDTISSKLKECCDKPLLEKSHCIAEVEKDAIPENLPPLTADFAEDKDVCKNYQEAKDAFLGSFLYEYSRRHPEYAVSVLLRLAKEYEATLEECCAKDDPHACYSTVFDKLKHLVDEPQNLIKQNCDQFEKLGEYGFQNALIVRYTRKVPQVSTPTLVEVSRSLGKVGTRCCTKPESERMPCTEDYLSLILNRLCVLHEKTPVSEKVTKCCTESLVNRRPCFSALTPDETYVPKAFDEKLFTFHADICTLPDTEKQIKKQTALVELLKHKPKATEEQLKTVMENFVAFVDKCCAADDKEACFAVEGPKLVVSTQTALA

[1] = small-molecule microarray binders of probe aXIP, primary screen, biochemical, NeuroSMM set, 635/667 nm fluorescence (AID 1119); settings: higher = more signal, called active from +8 up or from −8 down;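 note: probe is the protein aXip251-270 applied at 1 µg/mL to compound-printed slides; binding of probe to printed compounds measured as 667 nm fluorescence plus signal to noise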
[2] = small-molecule binders of probe aNOTCH3, primary screen, biochemical, small-molecule microarray, 635/667 nm fluorescence (AID 1120); settings: higher = more signal;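 note: probe is a biotin-tagged antibody raised against NOTCH3 rather than NOTCH3 protein; score merges spot fluorescence near 667 nm with spot signal to noise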
[3] = small-molecule binders of probe aNOTCH2, primary screen, biochemical, small-molecule microarray, 635/667 nm fluorescence (AID 1121); settings: higher = more signal;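 note: score merges feature fluorescence read at 667 nm with its signal to noise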
[4] = molecular target: Carbonic anhydrase 2 (Homo sapiens) (UniProt P00918); experiment: CAII small-molecule binders, profiling panel, biochemical, small-molecule microarray, Alexa647-labelled CAII (AID 1122); settings: CAII-A647 binding fluorescence, higher = more signal
[5] = COS7 lysate on small-molecule microarray, probe aHis, 635 nm (AID 1123); settings: COS7 cell lysate, fluorescence, higher = more signal;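 note: z-score combines 667nm fluorescence intensity with signal-to-noise per printed compound spot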
[6] = compound binding in COS7 lysate, probe aLAP1, primary screen, cell lysate, small-molecule microarray (AID 1124); settings: probe aLAP1, fluorescence, higher = more signal;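 note: lysate comes from COS7 cells expressing LAP1 and is applied at 0.3 µg/mL; score merges spot fluorescence near 667 nm with signal-to-noise over triplicate slides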
Sam68 (KHDRBS1) = experiment: Sam68 small-molecule binders, primary screen, biochemical, small-molecule microarray, 635 nm fluorescence (AID 1125); settings: small-molecule microarray binding, higher = more signal;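 note: score merges 667 nm channel intensity with signal to noise over triplicate slides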
[7] = system: Chordin-like protein 2 (CHRDL2); experiment: CHRDL2 small-molecule binders, primary screen, biochemical, small-molecule microarray, 635 nm fluorescence (AID 1126); settings: small-molecule microarray binding, fluorescence 635 nm; higher = more signal;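 note: printed compound slides probed with Chrdl2 protein at 4 µg/mL for 1 h at 4 C; score merges 667 nm emission intensity with signal to noise over three replicate slides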
[8] = molecular target: Concanavalin-A (Canavalia ensiformis) (UniProt P02866); experiment: ConA small-molecule binders, primary screen, artefact control for SMM control protein annotation, biochemical, small-molecule microarray, Alexa647 label, 635 nm (AID 1127); settings: ConA-A647 binding fluorescence, higher = more signal;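 note: z combines 667 nm emission intensity with signal-to-noise across three replicate slides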
Concanavalin-A (Canavalia ensiformis), sequence (P02866 whole entry, looked up): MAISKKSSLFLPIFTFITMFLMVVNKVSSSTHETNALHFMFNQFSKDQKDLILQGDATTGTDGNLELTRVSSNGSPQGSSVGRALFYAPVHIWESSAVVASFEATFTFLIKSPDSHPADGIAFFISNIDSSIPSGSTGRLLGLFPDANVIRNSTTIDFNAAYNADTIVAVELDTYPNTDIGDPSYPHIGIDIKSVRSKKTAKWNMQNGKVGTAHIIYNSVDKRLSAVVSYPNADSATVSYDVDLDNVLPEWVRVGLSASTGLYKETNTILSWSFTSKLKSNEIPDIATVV

[9] = anti-His antibody binders, primary screen, artefact control for SMM control protein annotation, biochemical, small-molecule microarray, 635 nm fluorescence (AID 1128); settings: anti-His Alexa647 antibody binding, higher = more signal;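 note: score merges feature fluorescence with signal-to-noise for each printed compound spot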
[10] = system: Human papillomavirus type 1a E7 protein (residues 1-88); experiment: HPV1a E7 small-molecule binders, primary screen, biochemical, small-molecule microarray, residues 1-88, 635 nm (AID 1129); settings: small-molecule microarray binding, fluorescence 635 nm; higher = more signal
[11] = molecular target: Focal adhesion kinase 1 (Homo sapiens) (UniProt Q05397); experiment: small-molecule microarray binders of FAK, primary screen, biochemical, 635/667 nm fluorescence, BSA, DTT (AID 1130); settings: PTK2 binding, 635 nm fluorescence, higher = more signal;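 note: composite of spot emission at 667 nm and signal to noise over triplicate slides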
Focal adhesion kinase 1 (Homo sapiens), sequence (Q05397 whole entry, looked up): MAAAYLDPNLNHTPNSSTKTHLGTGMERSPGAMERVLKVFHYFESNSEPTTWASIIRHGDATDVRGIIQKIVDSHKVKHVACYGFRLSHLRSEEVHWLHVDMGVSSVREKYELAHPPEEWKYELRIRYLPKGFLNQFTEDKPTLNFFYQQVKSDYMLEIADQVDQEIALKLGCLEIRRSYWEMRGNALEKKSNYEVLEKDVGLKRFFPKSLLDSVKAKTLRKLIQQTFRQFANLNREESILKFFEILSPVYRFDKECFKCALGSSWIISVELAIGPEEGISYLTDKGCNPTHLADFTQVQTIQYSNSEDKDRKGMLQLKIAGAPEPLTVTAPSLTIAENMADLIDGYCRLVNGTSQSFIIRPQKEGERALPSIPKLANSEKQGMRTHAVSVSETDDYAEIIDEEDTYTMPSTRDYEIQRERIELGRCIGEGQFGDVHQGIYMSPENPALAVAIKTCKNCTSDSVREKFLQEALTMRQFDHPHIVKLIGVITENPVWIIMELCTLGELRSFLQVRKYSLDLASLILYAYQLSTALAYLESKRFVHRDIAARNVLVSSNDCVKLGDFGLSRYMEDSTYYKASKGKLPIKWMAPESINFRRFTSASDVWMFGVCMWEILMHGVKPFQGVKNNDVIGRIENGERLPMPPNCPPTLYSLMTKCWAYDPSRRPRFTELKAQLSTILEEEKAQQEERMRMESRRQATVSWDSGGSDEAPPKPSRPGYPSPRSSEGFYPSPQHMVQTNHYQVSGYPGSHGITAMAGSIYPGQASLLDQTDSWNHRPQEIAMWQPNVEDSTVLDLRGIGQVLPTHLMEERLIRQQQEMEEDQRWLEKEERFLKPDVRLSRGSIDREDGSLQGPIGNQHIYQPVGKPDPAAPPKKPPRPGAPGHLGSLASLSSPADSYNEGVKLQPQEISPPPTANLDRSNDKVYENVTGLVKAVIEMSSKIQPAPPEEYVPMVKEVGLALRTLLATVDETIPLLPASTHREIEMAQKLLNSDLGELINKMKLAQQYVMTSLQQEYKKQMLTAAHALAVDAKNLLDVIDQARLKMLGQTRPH

[12] = system: Fibrinogen (Alexa647-labelled); experiment: fibrinogen binders on compound microarrays, profiling panel, artefact control for SMM control-protein annotation, biochemical, small-molecule microarray, 635/667 nm fluorescence (AID 1131); settings: fibrinogen-A647 binding fluorescence, higher = more signal;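 note: z-score merges 667 nm fluorescence with per-spot signal-to-noise over triplicate slides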
[13] = molecular target: Follistatin (Homo sapiens) (UniProt P19883); experiment: follistatin binders on small-molecule microarrays, primary screen, biochemical, small-molecule microarray, 635/667 nm fluorescence (AID 1132); settings: FST binding, 635 nm fluorescence, higher = more signal
Follistatin (Homo sapiens), sequence (P19883 whole entry, looked up): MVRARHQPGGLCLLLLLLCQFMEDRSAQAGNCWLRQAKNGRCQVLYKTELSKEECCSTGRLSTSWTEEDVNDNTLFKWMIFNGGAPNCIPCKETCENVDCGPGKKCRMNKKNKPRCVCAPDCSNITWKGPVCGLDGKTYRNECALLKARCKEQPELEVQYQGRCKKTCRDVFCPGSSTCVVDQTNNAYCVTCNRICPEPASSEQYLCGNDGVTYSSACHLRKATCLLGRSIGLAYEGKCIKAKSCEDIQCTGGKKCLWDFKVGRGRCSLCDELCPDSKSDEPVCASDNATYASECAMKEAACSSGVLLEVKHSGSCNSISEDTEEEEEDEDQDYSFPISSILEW

[14] = molecular target: Fibroblast growth factor 2 (Homo sapiens) (UniProt P09038); experiment: FGF2 binders on small-molecule microarrays, primary screen, biochemical, small-molecule microarray, 635/667 nm fluorescence (AID 1133); settings: small-molecule microarray binding, FGF2, fluorescence 635/667; higher = more signal
Fibroblast growth factor 2 (Homo sapiens), sequence (P09038 whole entry, looked up): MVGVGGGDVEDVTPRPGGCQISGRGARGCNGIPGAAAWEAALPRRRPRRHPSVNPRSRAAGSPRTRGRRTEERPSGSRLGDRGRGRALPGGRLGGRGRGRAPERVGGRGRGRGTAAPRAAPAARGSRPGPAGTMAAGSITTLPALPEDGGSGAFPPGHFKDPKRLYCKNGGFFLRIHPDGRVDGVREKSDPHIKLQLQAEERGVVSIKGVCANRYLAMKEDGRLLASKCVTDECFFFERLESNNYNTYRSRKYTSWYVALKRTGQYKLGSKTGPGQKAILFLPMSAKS

[15] = mitochondrial membrane potential change in A549 cells, profiling panel, cell-based, JC-1 fluorescence, basal, 24 h, 100 nL (AID 1138); settings: higher = more signal;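 note: A549 lung adenocarcinoma cells under basal conditions with no added stimulus; test concentration not given here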
Lefty1 = Lefty1 binders on small-molecule microarrays, primary screen, biochemical, small-molecule microarray, 635/667 nm fluorescence (AID 1139); settings: small-molecule microarray binding, fluorescence 635/667; higher = more signal
[16] = system: wheat germ agglutinin (Triticum aestivum), Alexa647-labelled; experiment: wheat germ agglutinin binders on compound microarrays, profiling panel, artefact control for SMM control-protein annotation, biochemical, small-molecule microarray, 635/667 nm fluorescence (AID 1140); settings: WGA-A647 binding, 635 nm fluorescence, higher = more signal;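 note: score merges 667 nm feature emission with signal to noise over triplicate slides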
[17] = molecular target: Luciferin 4-monooxygenase (Photinus pyralis) (UniProt P08659); experiment: firefly luciferase enzyme inhibitors, primary screen, biochemical, luminescence, purified enzyme, 2006 set (AID 1141); settings: SteadyGlo luminescence, 30 min, higher = more signal, called active from +8 up or from −8 down;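 note: cell-free assay with purified firefly luciferase at 100 ng per well in PBS; test concentration not given here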
Luciferin 4-monooxygenase (Photinus pyralis), sequence (P08659 whole entry, looked up): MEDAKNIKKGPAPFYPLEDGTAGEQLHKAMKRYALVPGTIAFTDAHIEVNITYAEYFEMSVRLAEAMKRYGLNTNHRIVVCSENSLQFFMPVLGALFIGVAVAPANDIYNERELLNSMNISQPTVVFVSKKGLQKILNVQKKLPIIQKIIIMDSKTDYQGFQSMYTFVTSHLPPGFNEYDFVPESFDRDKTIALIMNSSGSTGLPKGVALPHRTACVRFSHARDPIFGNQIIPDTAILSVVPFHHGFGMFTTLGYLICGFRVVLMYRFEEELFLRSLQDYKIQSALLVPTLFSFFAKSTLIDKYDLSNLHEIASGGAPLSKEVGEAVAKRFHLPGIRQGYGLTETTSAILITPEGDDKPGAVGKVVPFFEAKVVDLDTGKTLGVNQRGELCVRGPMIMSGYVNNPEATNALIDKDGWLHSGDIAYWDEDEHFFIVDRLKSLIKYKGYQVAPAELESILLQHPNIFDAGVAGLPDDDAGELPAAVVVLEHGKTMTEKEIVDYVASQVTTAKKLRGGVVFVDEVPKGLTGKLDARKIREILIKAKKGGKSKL

Row | Compound | composite z-score (Albumin (Bos taurus)) | composite Z-score [1] | composite z-score [2] | composite z-score [3] | composite z-score [4] | composite z-score [5] | composite z-score [6] | composite z-score (Sam68 (KHDRBS1)) | composite z-score [7] | composite z-score [8] | composite z-score [9] | composite z-score [10] | composite z-score [11] | composite z-score [12] | composite z-score [13] | composite z-score [14] | z-score [15] | composite z-score (Lefty1) | composite z-score [16] | z-score [17]
1 | O=C(NC1CC1)[C@@H]1c2ccccc2C(=O)N(Cc2ccccc2C(F)(F)F)[C@H]1c1ccc(CO)cc1 | 0.289 | 2.36 (inactive) | 0.0194 | -0.0173 | 0.676 | 2.26 | 0.234 | 1.35 | 0.102 | 1.08 | 0.911 | 1.1 | 0.829 | 0.428 | 0.928 | 0.86 | 2.04 | 0.159 | 0.527 | -0.945 (inactive)
2 | CCOC(=O)C[C@H]1[C@H](OC(=O)Cc2ccc3c(c2)OCO3)[C@@H](NC(=O)c2ccc3ccccc3c2)c2cc(OCCCO)ccc2N1C(=O)c1ccc2ccccc2n1 | 0.661 | -0.102 (inactive) | 0.0349 | -0.0523 | 0.371 | 0.77 | 0.562 | 0.826 | -0.318 | 0.356 | 0.0303 | 0.731 | -0.339 | 0.774 | 0.197 | 0.334 | 2.55 | 0.37 | 1.06 | -1.25 (inactive)
3 | Cc1ccc(N2C(=O)c3ccccc3[C@](C)(C(=O)NCC(F)(F)F)[C@@H]2c2ccc(CO)cc2)nc1 | -1.6 | -0.326 (inactive) | -0.403 | -0.177 | 0.869 | -0.552 | 0.0759 | -1.78 | -1.8 | -1.26 | -1.32 | -1.22 | -0.637 | -1.94 | -1.6 | -0.986 | -0.2 | -2.1 | -0.188 | -0.679 (inactive)
4 | O=C1O[C@@H](c2ccccc2)[C@@H](c2ccccc2)N2[C@@H](c3ccc(OCCO)cc3)[C@]3(C(=O)Nc4ccc(C#CC5(O)CCCCCC5)cc43)[C@@H](C(=O)NC[C@H](O)c3ccccc3)[C@H]12 | 0.879 | -0.363 (inactive) | 0.158 | 0.0278 | 0.695 | 1.56 | 2.16 | 1.32 | 0.127 | 1.17 | 2.14 | 1.08 | 0.745 | 0.407 | 1.23 | 0.505 | -0.482 | 0.783 | 1.09 | -1.77 (inactive)
5 | Cc1ccc(S[C@]2(C(=O)NC3CC3)CC(=O)N(Cc3ccccc3C(F)(F)F)[C@@H]2c2ccc(CO)cc2I)cc1 | -1.2 | -0.275 (inactive) | -0.0311 | -0.0708 | 0.653 | 0.898 | 0.417 | 0.547 | -0.229 | -0.387 | -1.01 | 0.303 | -0.0823 | -0.763 | 1.25 | 0.0123 | 1.57 | -0.258 | 0.74 | -1.15 (inactive)
6 | COc1ccc([Si](C)(C)[C@@H]2[C@@H](CCn3cc(CCO)nn3)O[C@]3(C(=O)N(Cc4ccc(N5C(=O)c6cccc7cccc5c67)cc4)c4ccccc43)[C@H]2C)cc1 | 0.651 | 0.722 (inactive) | 0.102 | -0.061 | 0.356 | 0.961 | 0.234 | 1.1 | 0.157 | 1.12 | 1.51 | 0.914 | 0.87 | 0.688 | 0.499 | 0.103 | -0.37 | 0.518 | 1.2 | -0.685 (inactive)
7 | O=C1O[C@H](c2ccccc2)[C@H](c2ccccc2)N2[C@H]1[C@@H](C(=O)NC[C@H](O)c1ccccc1)[C@]1(C(=O)Nc3ccc(C#CC4(O)CCCCCC4)cc31)[C@H]2c1ccc(O)cc1 | 0.647 | 0.601 (inactive) | 0.246 | -0.0404 | 0.359 | 0.892 | 1.07 | 1.33 | 0.233 | 1.12 | 1.23 | 0.843 | 0.333 | 0.574 | 1.31 | 1.01 | -0.105 | 0.873 | 0.588 | -1.56 (inactive)
8 | C=C(/C(=C/C[C@H](OC(=O)c1ccncc1)c1cccc(OCCO)c1)c1cc(C(=O)OC)ccc1OC)C(C)C | -0.768 | 0.415 (inactive) | -0.16 | -0.12 | 0.47 | 0.239 | 0.11 | 1.12 | -1.23 | 0.505 | -0.538 | 0.101 | 0.72 | -0.188 | -0.0075 | 0.266 | 2 | 0.411 | 0.844 | -0.979 (inactive)
9 | COCCOC(=O)N1C(=O)[C@@]2(c3cc(C#CCNC(N)=O)ccc31)[C@H](C(=O)NC[C@H](O)c1ccccc1)[C@H]1C(=O)O[C@H](c3ccccc3)[C@H](c3ccccc3)N1[C@@H]2c1ccc(O)cc1 | 0.348 | 0.239 (inactive) | -0.0044 | -0.104 | 0.0718 | 1.14 | 1.01 | 0.928 | -0.474 | 1.02 | 0.95 | 0.502 | 0.492 | 0.651 | 1.35 | 0.674 | -0.175 | 0.16 | 0.436 | -1.48 (inactive)
